The sequences below were run on VDR:RXRa (NR concentration 270 nM, RXRa partner concentration 90 nM) (assay: PBM binding z-score (relative to random genomic background probes); higher = stronger binding; sequences stand for … in GC…GCGATTGACAGCGTAGAATGAAGG).
Method: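 Protein-binding microarray (Agilent 4x180K custom design, double-stranded 60-nt probes: 5' GC cap, 34-nt variable region, 24-nt constant primer region; full probe sequence given). Purified or IVT nuclear receptor:RXRα heterodimers (3:1 NR:RXRα, mostly 270:90 nM) or homodimers were incubated for 1 h in PBS with 2% milk and no ligand, then detected with Alexa488 antibodies. Fluorescence from o1-orientation probes (~5 replicates averaged) was converted to z-scores against 500 random hg19 background probes. Variable regions are seed direct-repeat (DR0–DR5) sites, all their single-nucleotide variants and half-site ablations.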
Work on AATAGCAGGCCAAGGGTCACTCAAGATTAGTCCG yielded a PBM binding z-score of 2.92.
CCAGACAGGTGAAAGGTAACTCAATCTGGTACGC gave a PBM binding z-score of 0.936.
Work on TCTTGTAGATCAACAGGAGGTTAAGATAGATCGA yielded a PBM binding z-score of 0.488.
GCCGCTAGGTCAACTGATGGTCAGCTAAAGCTCG gave a PBM binding z-score of 1.45.
Work on TGAATAAGGTTATAAGATCAGGGAACGTTGCAAA yielded a PBM binding z-score of 0.743.
Work on CAGCCTAGGTCCGGGCCAGTATAGGAGGAACGTT yielded a PBM binding z-score of -0.982.
In the case of CCTAGCAGGCCAATCTGGGTCAGTCAAGGCTTGA, the PBM binding z-score is reported as -0.258.
Work on TCGAGTAGGTTACCAATGGGGCATTCATCTTTCT yielded a PBM binding z-score of 0.117.
With ATCGATAGGTCGAGGTGAGTATAGAGAAAGGGAA the PBM binding z-score was 0.414.
AATACAGGGTCACTAGGCCAGAGGAGGTACGAAT showed a PBM binding z-score of 4.09.
Sequence CGAACTAGGTCTTTGACAGGACAGTGAATAGTAA has a PBM binding z-score of -0.318.
Sequence GATACAGGGTCAGCTAGAGGCCGGAGTATGGAAA has a PBM binding z-score of 2.8.
ACTAGCAGGCCAAGTTTGGGACACTCAAACAAAG was tested, and the PBM binding z-score was -0.55.
For TCTTGTAGATCGAAGGTTAAGAAAGCCGAAGCCT, the PBM binding z-score was 0.313.
Sequence ACTAGCAGGCCAAGTTTGGGTTACTCAAACAAAG has a PBM binding z-score of -0.254.
GCTCGTAGATCAAGGTTAAGAAAGACTAAGCTAA was tested, and the PBM binding z-score was -0.0501.
For GCTCGGAGAACAAGGTCAGAGCTTTGTCCGTAGA, the PBM binding z-score was 1.5.
With ACAGACAGGTGAGTGAAGGTAACCCAGCTGGACG the PBM binding z-score was -0.336.
Work on TAGCCTAGGTCTTGCGGGCCAGTATAGTGTCGGC yielded a PBM binding z-score of -0.977.
TCTAGTAGGCCAGAGGGTCACTCAAGAGGTACGG was tested, and the PBM binding z-score was 1.91.
GCAGACGGGTGAAACGCAGGTAACTCAGGGTGGC was tested, and the PBM binding z-score was -0.555.
With ATCTCTAGGTAAGACTCAGTTCAGAGAAGAACGC the PBM binding z-score was 0.685.
In the case of CCTCGGAGAACAGAAGGTCAGAGCTGTCCGCTTT, the PBM binding z-score is reported as 1.03.
TCAGACAGGTGAAGGTATCTCAGGTACGCAGTCG gave a PBM binding z-score of 0.814.
In the case of CGTCCAAGGTCAGCAGGTCGGTGAAAGCGACGTG, the PBM binding z-score is reported as 3.71.
CAAACTAGGTCACCGGTAGGTCAAAGTCCGCATG gave a PBM binding z-score of 4.75.
Work on AGAACGAGGGCACGCTGAGTTGATAGTAGAGTAG yielded a PBM binding z-score of 2.38.
For TACCCTAGGTCAGATCGGGCCAGTATACGCTATA, the PBM binding z-score was 1.17.
With TCTTGTAGATCAGTAGGTTAAGAAAGCTGGCCAA the PBM binding z-score was 0.673.
In the case of CCGACTGGGGCAAGGTTACCAGAACGCACAGCCA, the PBM binding z-score is reported as 0.0138.
In the case of CGTCCAAGGTCAAAGCTAGGTCAGTGAAAGCATT, the PBM binding z-score is reported as 5.25.
For ACAGACAGGCGAGTGAAGGTAACTCAGCTGGACG, the PBM binding z-score was -0.451.
In the case of CCTACTGGGCCACGATAGGTCATTGATTCAGTGA, the PBM binding z-score is reported as 1.15.
Work on AGAATGAGGTTACCGAAGATCAGGGAAACGCTTG yielded a PBM binding z-score of 1.53.
For AGAACGAAGGCACGCTGAGTTGATAGCAGAGTAG, the PBM binding z-score was -0.487.
For TTACCAAGGTGAAGCTCGTTGATCCCTCTGTAGA, the PBM binding z-score was -0.103.
Sequence CGTCCAAGGTAAAGGTCAGTGAAAGAGACTCGAA has a PBM binding z-score of 2.43.
CCGACTGGGGCAAGGGTTACCATACTCAGTACGA gave a PBM binding z-score of -0.292.
With CTACCAAGGTGAACAAGGTCGTAGATTACTATTC the PBM binding z-score was 5.56.
ATCGTAAGGTCGAAGGTGAGTATACCCACCCGAA showed a PBM binding z-score of 2.04.

Source: the supplement of paper PMC6555819
